Screening data (PubChem)
Only some compounds are listed: those with a hit (about 0.96% of all), similar ones and a draw of the others.
TRHR PAM = allosteric enhancers of human TRH receptor. AID 493056. 0.66% of 360,000 active. P34981. TRHR cells, fluo-8 calcium fluorescence, EC20 TRH enhancement. enhancement, % at 2 µM; in the data active = enhancement above about 30%; also: 0% is about no effect
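TRHR-expressing cells loaded with fluo-8 calcium dye were read kinetically (ex 480/em 530) during compound addition, then stimulated with an EC20 of TRH (10 nM final). Enhancement of the Gq-mediated intracellular calcium response was scored.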
TRPV1 agonist = activates the human vanilloid receptor TRPV1; Q8NER1; AID 540275; activation, % at 8.33 µM; 0.19% of 320,000 active; TRPV1-expressing cells, Fluo-8 calcium influx, agonist mode; in the data active = activation above about 80%; inconclusive = between about 30% and that limit; also: 0% is about no effect
Target sequence (Q8NER1 whole entry, looked up): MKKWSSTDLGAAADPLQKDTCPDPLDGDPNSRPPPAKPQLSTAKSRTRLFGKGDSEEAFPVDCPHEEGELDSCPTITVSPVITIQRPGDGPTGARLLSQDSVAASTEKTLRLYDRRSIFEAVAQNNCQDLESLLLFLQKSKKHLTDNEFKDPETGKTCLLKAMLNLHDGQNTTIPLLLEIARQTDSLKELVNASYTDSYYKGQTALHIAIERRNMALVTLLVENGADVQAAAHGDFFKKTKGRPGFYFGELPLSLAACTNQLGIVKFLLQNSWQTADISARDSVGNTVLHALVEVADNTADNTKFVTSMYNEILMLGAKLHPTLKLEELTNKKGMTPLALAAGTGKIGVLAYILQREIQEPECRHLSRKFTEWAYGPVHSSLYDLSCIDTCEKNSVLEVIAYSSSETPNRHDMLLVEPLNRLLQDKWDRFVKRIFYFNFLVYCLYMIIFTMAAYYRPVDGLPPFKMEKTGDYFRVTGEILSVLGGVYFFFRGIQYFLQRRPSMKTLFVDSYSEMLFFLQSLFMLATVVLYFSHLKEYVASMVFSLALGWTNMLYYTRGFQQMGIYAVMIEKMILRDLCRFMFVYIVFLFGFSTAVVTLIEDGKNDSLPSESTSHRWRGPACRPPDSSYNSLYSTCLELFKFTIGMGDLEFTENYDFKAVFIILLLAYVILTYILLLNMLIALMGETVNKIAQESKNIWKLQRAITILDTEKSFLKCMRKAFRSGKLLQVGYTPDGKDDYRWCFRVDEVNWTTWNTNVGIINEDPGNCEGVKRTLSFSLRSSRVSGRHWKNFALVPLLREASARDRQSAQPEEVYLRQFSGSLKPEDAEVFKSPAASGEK
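Cells expressing TRPV1 were dye-loaded with Fluo-8 and read kinetically: 10 s baseline, 3 min after compound (agonist portion), then 2 min after EC20 capsaicin (allosteric enhancer portion). Calcium-bound dye fluorescence at 480/520 nm.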
TRPV1 potentiator = human TRPV1 potentiation; 0.02% of 320,000 active; AID 540277; potentiation, % at 8.33 µM; Q8NER1; TRPV1-expressing cells, Fluo-8 calcium influx, capsaicin EC20 potentiation; in the data active = potentiation above about 80%; inconclusive = between about 30% and that limit; also: 0% is about no effect
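Fluo-8 calcium influx in TRPV1-expressing cells, kinetic read (ex 480/em 520 nm). Compound added and read 3 min for agonist activity, followed by capsaicin at EC20 final and 2 min further read for enhancement.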
TRHR ag = TRH receptor (human) agonism. P34981. TRHR cells, calcium flux fluo-8, FDSS agonist mode. activation, % at 2 µM. 0.18% of 360,000 active; in the data active = activation above about 30%; also: 0% is about no effect
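Fluo-8-loaded TRHR cells; 10 s baseline, compound added, kinetic Ca2+ fluorescence read 1/s, agonist mode.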
TRPML1 ag = human mucolipin-1 channel agonism. TRPML1-expressing cells, Ca2+ dye fluorescence, FDSS. activation, % (test concentration not listed). 0.12% of 410,000 active; in the data active = activation above about 50%; inconclusive = mostly about 30% to 49%; also: 0% is about no effect
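Tet-induced TRPML1-DL cells, 1,500 per well, cultured overnight, were loaded with a no-wash Ca2+ dye for 45–90 min. Calcium fluorescence was recorded on the FDSS for 110 s after compound addition, before the EC80 agonist (4 uM 54-4) was added.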
TRPML1 inh = inhibitors of human TRPML1 channel; TRPML1-inducible cells, Ca2+ dye fluorescence, FDSS; stronger effect = lower value; inhibition of EC80 agonist-evoked calcium signal; activity change, negative = inhibition, % (test concentration not listed); 0.02% of 390,000 active; in the data active = activity change below about -50%; inconclusive = between about -30% and that limit;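 also: stimulus is agonist 54-4 at its EC80 concentration; % is scaled to controls: 0 for no effect and ±100 for the full control effect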
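Calcium fluorescence in TRPML1-DL cells induced overnight with Tet: a 110 s read after compound pin addition, then a 110 s antagonist read after challenge with 54-4 at 4 uM final (EC80).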
An asterisk follows results filed as active; ? = inconclusive; . = no result given.

SMILES	TRHR PAM	TRPV1 agonist	TRPV1 potentiator	TRHR ag	TRPML1 ag	TRPML1 inh
CC(=O)c1cccc(NC(=O)CSc2nc3c(=O)n(C)c(=O)n(C)c3n2C)c1	33.9*	.	.	0.3	1.4	8.9
O=C(COc1ccc([N+](=O)[O-])cc1)Nc1ccncc1	-2.2	19.8	-13.6	-2.4	0.7	-13.0
Cc1c(C(=O)NCc2ccoc2)oc2ccc3c(c12)C(=O)CC(C)(C)O3	3.2	-1.6	5.9	-0.8	-0.9	6.9
COC(=O)c1ccc(C(=O)N2CCCC(Nc3ccc(C(C)C)cc3)C2)nc1 (stereo not given)	-2.4	82.8*	1.9	-0.9	0.9	16.7
Cc1ccccc1C(=O)NNC(=S)NC(=O)c1ccccc1	-23.0	28.8	-16.5	58.9*	?	1.0
COc1ccc(C(C)=O)cc1COc1ccccc1[N+](=O)[O-]	-1.4	9.7	1.7	-1.5	0.7	26.0
O=C(CN1C(=O)c2cccc3cccc1c23)Nc1ccc2c(c1)OCO2	30.7*	0.3	?	-1.6	0.2	-3.6
Cc1cccn2c(=O)c3cc(C(=O)NCC4CCCO4)c(=N)n(C4CCCCC4)c3nc12 (stereo not given)	-0.8	90.6*	-33.4	-1.1	-0.3	3.6
CCOC(=O)Cn1c(=O)oc2ccc(C)cc21	-4.8	3.6	6.5	-0.2	0.7	-13.5
CC(C)(C)C1CCC(OCC(O)CN2CCN(Cc3ccccc3)CC2)CC1 (stereo not given)	31.5*	-1.8	-4.1	0.4	1.3	19.3
Cc1ccc(O)c(NC(=S)NC(=O)Cc2ccc(Cl)cc2)c1	-23.7	11.2	9.7	19.3	74.6*	0.7
O=C(NC(=S)Nc1cccc2c(O)cccc12)c1ccco1	-1.1	-8.0	0.9	1.3	1.6	7.4
COc1cccc(C(=O)NCCc2csc3nc(-c4ccccc4F)nn23)c1OC	35.1*	.	.	-0.1	1.3	-0.3
Cc1cc(C)nc(/N=C(\N)Nc2ccc(S(=O)(=O)O)cc2)n1	-12.1	1.5	-2.0	0.3	-0.2	21.0
CCN(CC)CCCN(Cc1cc2cc3c(cc2[nH]c1=O)OCCO3)C(=O)Nc1ccc(F)cc1	32.0*	-0.6	-3.5	-0.8	-0.5	1.0
Cc1ccc(Cl)cc1NC(=O)Nc1cn(CC(C)C)c(=O)c2ccccc12	0.1	.	.	-0.5	57.1*	1.5
Cc1cc(C(=O)NC2CC(C)(C)Cc3c2cnn3-c2cccc(F)c2)n(C)n1 (stereo not given)	-1.7	?	-2.2	0.0	0.5	4.0
COc1ccc(NC(=O)C2CCCN(c3nccc(C)n3)C2)cc1 (stereo not given)	3.2	93.6*	22.4	-0.1	-1.1	-2.7
Oc1ccc(-c2csc(-c3c[nH]c4ccccc34)n2)c(O)c1	39.7*	0.3	-2.0	0.4	1.5	24.1
O=C(CCc1ccccc1)N1CCCC(Nc2ccc(F)cc2)C1 (stereo not given)	-8.0	87.4*	15.6	-0.6	0.4	28.9
COc1cccc(Nc2nc(C#N)nc(NC3CCCC3)n2)c1	-5.0	.	.	-3.2	.	.
CNc1c(Cl)cc(/C=C2\C=Cc3ccccc32)cc1Cl	.	.	.	.	0.1	.
CCC[N+](C)(C)c1ccc(/C=C/c2ccncc2)cc1	.	.	.	.	16.5	.
CCOC(=O)c1[nH]c(C)c(C(=O)OCC)c1C	19.0	-2.5	-4.2	-1.2	-1.4	-5.2
Cc1cccnc1NC(=O)CCNS(=O)(=O)c1ccc2c(c1)c(=O)n(C)c(=O)n2C	35.0*	-2.1	-5.1	0.1	0.6	-1.3
SMILES	TRHR PAM	TRPV1 agonist	TRPV1 potentiator	TRHR ag	TRPML1 ag	TRPML1 inh
CN(C)c1ccc(C(=O)/C=C/c2ccc(Br)cc2)cc1	-4.5	17.5	16.0	0.4	1.6	-2.7
O=C(NCCN1CCOCC1)C(=O)NCC1CCCO1 (stereo not given)	34.1*	-1.6	14.9	0.0	0.1	-5.8
O=C(O)COc1ccccc1/C=N/NC(=O)Cc1csc(Nc2cccc(C(F)(F)F)c2)n1	36.3*	0.7	3.4	0.6	-0.1	-5.8
CCOC(=O)c1ccc2c(c1)N(CC(=O)N1CCCC1)C(=O)C(C)(C)O2	35.7*	0.5	-6.0	-0.3	1.0	-7.0
CCc1ccc(OCCCCn2c(CCNC(=O)C3CCCCC3)nc3ccccc32)cc1	.	.	.	.	-1.0	.
C=C[C@@H]1c2cc(C)ccc2N(S(=O)(=O)c2ccc(C)cc2)[C@H](c2ccc(C(C)(F)F)cc2)C1(C#N)C#N	.	.	.	.	50.6*	.
CCCN1C(=O)/C(=C\C=C2\N(CC)c3ccccc3C2(C)C)SC1=S	-2.1	11.3	7.5	35.6*	10.8	-1.6
O=C(Cc1ccc(F)cc1)Nc1nc(-c2ccc(F)cc2)cs1	-12.8	104.2*	-30.8	0.7	-0.4	1.7
O=c1[nH]c(=O)c2ncn(C3OC(CO)C(O)C3O)c2[nH]1 (stereo not given)	.	.	.	.	0.0	.
CC(=O)Nc1ccc(C(=O)N/N=C/c2ccc(F)cc2)cc1	3.1	6.7	-5.7	0.1	-0.6	13.7
O=C1CC(c2ccccc2)Cc2[nH]c(=O)c(C(=O)O)cc21 (stereo not given)	.	.	.	.	-0.4	.
Cc1ccc(S(=O)(=O)c2cnc(-c3ccccc3)[nH]c2=O)cc1	.	.	.	.	-0.4	.
O=C1/C(=C\c2c(NCCOCCO)nc3ccccn3c2=O)SC(=S)N1Cc1ccco1	0.9	13.1	2.1	32.8*	21.9	13.7
COc1ccc(-n2ncc(C(C)NS(=O)(=O)c3cccs3)c2C)cc1 (stereo not given)	31.4*	-5.0	18.7	-1.0	0.2	-9.1
CCCCCCc1cc2cc(-c3nnc(-c4ccccc4O)o3)c(=O)oc2cc1O	51.3*	?	1.9	147.4*	?	25.0
COc1ccc(-c2ccc3c(c2)S(=O)(=O)c2cccc(C(=O)NC4CC4)c2C3=O)cc1OC	40.2*	-0.6	9.7	-0.2	-0.6	-0.6
O=C(c1cc(-c2ccc(Cl)cc2)on1)N1CCCCCC1	0.1	?	-28.1	0.0	-1.7	-8.4
COc1cccc2c(=O)c3c(cnn3C)n(C)c12	-2.8	0.2	-21.9	0.4	-0.4	-5.8
COc1ccc(C(=O)NNC(=S)NC(=O)c2cccs2)cc1	16.9	2.9	5.7	2.5	4.0	-14.6
O=S(=O)(Nc1cccc2cccnc12)c1ccccc1Br	1.2	16.2	10.0	0.0	2.1	-14.0
CCSCCOC(=O)C1=C(C)NC(=O)NC1c1ccc2c(c1)OCO2 (stereo not given)	36.6*	-1.1	1.0	-0.2	-0.9	9.7
CCCc1nc(SC)[nH]c(=O)c1C	34.2*	-1.2	0.9	0.3	1.1	16.8
Cc1ccc(C(=O)NNC(=S)NC(=O)c2ccc(Cl)cc2Cl)cc1	-7.8	20.9	-18.6	32.2*	72.4*	3.8
